Assay results as given in PubChem BioAssay AID1835 (Johns Hopkins Ion Channel Center, 2009).
Among all 2,400 compounds or so, about 750 (31%) were called active. The list shows a part of the results. Unmarked numbers belong to inactive results.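 The calls were made as follows: active = median signal gain over dofetilide-blocked control wells reaching their mean plus 3 SD, so readout 1 at least 0; inactive = the rest.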

What follows are compounds tested against Voltage-gated inwardly rectifying potassium channel KCNH2 (Homo sapiens) (UniProt Q12809) (assay: modulators restoring hERG flux under dofetilide – cell-based, thallium flux, duplicate retest, dofetilide IC70, confirmation (AID 1835)). Details: hERG cell line, FluxOR thallium flux, dofetilide-blocked; at 10 µM; stronger effect = higher value.
Sequence of Voltage-gated inwardly rectifying potassium channel KCNH2 (Homo sapiens) (Q12809 whole entry, looked up): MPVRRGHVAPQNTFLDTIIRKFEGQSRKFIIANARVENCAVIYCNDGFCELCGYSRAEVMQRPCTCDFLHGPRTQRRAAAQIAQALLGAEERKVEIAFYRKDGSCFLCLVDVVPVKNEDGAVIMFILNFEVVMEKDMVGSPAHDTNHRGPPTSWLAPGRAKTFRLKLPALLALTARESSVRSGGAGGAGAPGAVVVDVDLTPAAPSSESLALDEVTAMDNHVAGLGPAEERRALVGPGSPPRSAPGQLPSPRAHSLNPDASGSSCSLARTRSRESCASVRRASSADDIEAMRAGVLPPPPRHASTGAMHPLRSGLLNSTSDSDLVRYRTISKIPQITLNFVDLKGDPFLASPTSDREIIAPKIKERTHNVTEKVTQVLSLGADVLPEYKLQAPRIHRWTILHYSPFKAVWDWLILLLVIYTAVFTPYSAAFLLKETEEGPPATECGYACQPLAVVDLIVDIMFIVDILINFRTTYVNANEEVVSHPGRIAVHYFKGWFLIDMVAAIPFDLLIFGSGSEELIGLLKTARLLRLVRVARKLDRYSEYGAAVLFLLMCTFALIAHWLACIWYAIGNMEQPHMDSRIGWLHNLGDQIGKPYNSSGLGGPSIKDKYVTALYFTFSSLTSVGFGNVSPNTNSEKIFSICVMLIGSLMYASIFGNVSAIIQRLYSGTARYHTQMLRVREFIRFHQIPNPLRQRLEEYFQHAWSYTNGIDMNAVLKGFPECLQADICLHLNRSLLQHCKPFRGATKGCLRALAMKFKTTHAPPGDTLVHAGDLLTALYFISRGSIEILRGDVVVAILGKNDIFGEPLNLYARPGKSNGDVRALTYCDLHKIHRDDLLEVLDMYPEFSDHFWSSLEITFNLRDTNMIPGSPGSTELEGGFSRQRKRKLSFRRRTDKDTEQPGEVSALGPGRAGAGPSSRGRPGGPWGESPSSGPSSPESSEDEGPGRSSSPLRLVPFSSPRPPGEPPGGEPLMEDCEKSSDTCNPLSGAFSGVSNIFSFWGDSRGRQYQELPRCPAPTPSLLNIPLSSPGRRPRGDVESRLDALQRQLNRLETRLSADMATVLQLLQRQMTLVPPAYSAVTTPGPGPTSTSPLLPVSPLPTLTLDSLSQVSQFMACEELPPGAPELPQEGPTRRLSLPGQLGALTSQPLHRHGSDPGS

Row | Structure (SMILES) | activity increase over dofetilide control, less the hit threshold
1 | Cc1nc(NCCc2ccc(S(N)(=O)=O)cc2)c2c(C)c(C)sc2n1 | 2% (active)
2 | Cc1cc(C)n(-c2nc3sc4c(c3c(=O)[nH]2)CCCC4)n1 | -10%
3 | CC(=O)c1cc(N2CCC(C(=O)O)CC2)ccc1[N+](=O)[O-] | -22%
4 | CC1=NN(c2nc(-c3ccccc3)cs2)C(=O)C1N=Nc1ccccc1 (stereo not drawn) | -31%
5 | CCC1(C)Cc2c(sc3nc(SC)[nH]c(=S)c23)CO1 (stereo not drawn) | 87% (active)
6 | Cc1ccc(NC(=S)N2CCN(c3ccccc3F)CC2)c(C)c1 | -8%
7 | Cc1cccc(NC(=S)N/N=C2/CCCCc3ccccc32)c1 | -11%
8 | Cc1ccc(/C=C/C(=O)C2C(=O)c3ccccc3C2=O)cc1 | 42% (active)
9 | Cc1n[nH]c(C)c1CCNC(=O)C1CCC(=O)N(Cc2ccccc2F)C1 (stereo not drawn) | -15%
10 | CSCC[C@H](NC(=O)Nc1ccc(C)cc1C)C(=O)O | -8%
11 | COc1ccc(OC)c(NC(=O)C(=O)NNC(=O)C23CC4CC(CC(C4)C2)C3)c1 | 83% (active)
12 | COc1cc(Br)cc(/C=N/NC(=O)Cc2ccccc2)c1O | -9%
13 | C/C(=N\NC(N)=S)c1ccncc1 | -3%
14 | CN1CCN(S(=O)(=O)c2cccc(S(=O)(=O)c3ccc(Cl)cc3)c2)CC1 | -10%
15 | Cc1ccc(C(=O)Nc2nc3ccccc3c(=O)s2)cc1 | 53% (active)
16 | CC(=O)c1c(C)[nH]c(-c2ccccc2)nc1=S | -4%
17 | C=CCn1c(=S)[nH]c2nc3c(cc2c1=O)CCCC3 | -9%
18 | CCOC(=O)c1c(NC(=O)/C=C/c2ccco2)sc(C)c1C | -14%
19 | Cn1c(=O)c(Sc2ccccc2)c(O)c2ccccc21 | 2% (active)
20 | CCOC(=O)Cc1csc(NC(=S)NC(=O)C(C)(C)C)n1 | 2% (active)
21 | CCN(C(=S)NC(=O)c1ccccc1Br)C1CCCCC1 | 80% (active)
22 | Cc1ccc(/C=C(\NC(=O)c2ccccc2)C(=O)N2CCCCC2)cc1 | -26%

Row | Structure (SMILES) | activity increase over dofetilide control, less the hit threshold
23 | CN(c1cccc(NS(=O)(=O)c2cccc([N+](=O)[O-])c2)c1)S(C)(=O)=O | -19%
24 | Cc1ccc2nc(NC(=S)NC(=O)c3ccco3)sc2c1 | 50% (active)
25 | Cc1cccc(N(C(=O)c2csnn2)C(C(=O)NCc2ccccc2)c2ccncc2)c1 (stereo not drawn) | -11%
26 | S=c1[nH]nc(-c2n[nH]c3c2CCC3)n1/N=C/C=C/c1ccccc1 | -27%
27 | COc1ccc2c(c1)O[C@@H](c1cccc(C(F)(F)F)c1)[C@H](OC(=O)NCCc1ccc(OC)c(OC)c1)C2=O | 3% (active)
28 | O=C(NC1CCCC1)C(c1ccncc1)N(Cc1ccccc1F)C(=O)c1csnn1 (stereo not drawn) | -1%
29 | O=C(COc1ccccc1)NC(=S)Nc1ccc2c(c1)Cc1ccccc1-2 | -9%
30 | C=CCN(CC=C)C(=S)NC(=O)c1ccc(OC)c(Br)c1 | 48% (active)
31 | Cc1cc(C=O)c2c(c1)C=CC1(Oc3ccccc3C(=O)N1C)O2 (stereo not drawn) | -29%
32 | CC(NC(=O)CCCn1cc([N+](=O)[O-])cn1)c1ccccc1 (stereo not drawn) | -14%
33 | COc1ccc(-c2csc(NC(=S)NC(=O)c3ccco3)n2)cc1 | 11% (active)
34 | O=c1c2ccccc2nc(-c2ccccc2)n1O | -7%
35 | O=C(OCc1ccc([N+](=O)[O-])cc1)c1cc2ccccc2oc1=O | -25%
36 | CCNC(=S)N/N=C1\C(=O)c2cccc3cccc1c23 | 9% (active)
37 | CC[C@@H](C(=O)[C@@H](C)[C@@H](O)[C@H](C)CCc1ccc(C)c(O)c1C(=O)O)[C@H]1O[C@](CC)([C@H]2CC[C@](O)(CC)[C@H](C)O2)C[C@@H]1C | 93% (active)
38 | Cc1ccccc1NC(=O)CN1C(=O)S/C(=C\c2ccc(-c3cc(C(=O)O)ccc3C)o2)C1=O | -3%
39 | CC1CCCCC1NC(=S)NC(=O)c1cccs1 (stereo not drawn) | 44% (active)
40 | CC(=O)c1cccc(NC(=O)NCc2cccs2)c1 | -23%
41 | Cc1ccc2[nH]c(=O)c(C(c3nnnn3C3CCCC3)N3CCCc4ccccc43)cc2c1 (stereo not drawn) | -4%
42 | COC(=O)CSc1nc(N2CCCCC2)c2c(c1C#N)CCCC2 | 5% (active)
43 | CCCOc1ccc(C(=O)NNC(=S)NC(=O)c2cccs2)cc1 | -44%
44 | CCc1ccc(C(=O)CSc2nc3ccccc3c(=O)[nH]2)cc1 | -16%

Row | Structure (SMILES) | activity increase over dofetilide control, less the hit threshold
45 | O=c1c2cc(Cl)ccc2nc(-c2ccc(Cl)c(Cl)c2)n1O | 124% (active)
46 | C=CCc1cc(Cl)ccc1OCCOCCN(C)C | -19%
47 | O=c1cc(O)c2ccccc2n1Cc1ccccc1Cl | -8%
48 | COCCn1c(=S)[nH]c2sc3c(c2c1=O)CCC(C)C3 (stereo not drawn) | 44% (active)
49 | CC(=O)Nc1ccc(S(=O)(=O)NC2(C(F)(F)F)C(=O)Nc3c2c(=O)[nH]c(=O)n3C)cc1 (stereo not drawn) | -10%
50 | O=C(COc1cccc(-n2cnnn2)c1)Nc1ccc([N+](=O)[O-])cc1 | -1%
51 | Cc1cc(NC(=O)CSc2ccc(-c3ccc(F)cc3)nn2)no1 | -12%
52 | O=C(c1ccc(C(F)(F)F)cc1)C1CCCN(C(=O)CCc2ccncc2)C1 (stereo not drawn) | -7%
53 | CCC(=O)N(CC)c1nc(-c2ccc(OC)cc2)cs1 | 17% (active)
54 | CCC1CCCCN1C(=S)NC(=O)c1ccc([N+](=O)[O-])cc1 (stereo not drawn) | 28% (active)
55 | Oc1c(Cl)cc(Cl)cc1C=Nc1ccc(Br)cc1 | 8% (active)
56 | O=C(COC(=O)c1cc[n+]([O-])cc1)Nc1cc([N+](=O)[O-])ccc1Cl | -20%
57 | CCOC(=O)c1sc(NC(=S)NC(=O)c2ccco2)nc1C | 7% (active)
58 | S=c1nc[nH]c2c1sc1nc(-c3ccccc3)c3c(c12)CCCC3 | 80% (active)
59 | COc1ccc(C(=O)NCc2nnc(SCC(=O)NC3CCCCC3)n2C)cc1 | -18%
60 | CC(C)OC(=O)C1CC(C)(O)C(=O)C(C(=O)OC(C)C)C1c1ccc([N+](=O)[O-])cc1 (stereo not drawn) | -22%
61 | Nn1c(SCC(=O)Nc2ccc(F)cc2)nnc1C1CCCCC1 | -24%
62 | COc1ccccc1-n1c(CCC(=O)O)ccc1-c1ccccc1 | -12%
63 | COc1ccc(-c2csc(NC(=S)NC(=O)c3ccc4ccccc4c3)n2)cc1OC | -9%
64 | O=C1NC(=S)S/C1=C\c1ccc2ccccc2c1 | 28% (active)
65 | C/C(N)=C(/C#N)C(=O)COC(=O)C1CCC(C(C)(C)C)CC1 (stereo not drawn) | -7%
66 | CCc1cc2cc(C)cc(C)c2[nH]c1=S | 14% (active)

Row | Structure (SMILES) | activity increase over dofetilide control, less the hit threshold
67 | C/C(=N\NC(=O)c1cc2ccccc2cc1O)c1cc2ccccc2o1 | 95% (active)
68 | COC(=O)n1c(=S)oc2cc(Cl)ccc21 | -13%
69 | CCC1(C)CC2(CCCN(CCC(=O)c3ccccc3)C2)CCO1 (stereo not drawn) | -34%
70 | CC(=O)Nc1ccccc1C(=O)C(=O)Nc1ccc(Cl)cc1 | -3%
71 | O=C(COc1ccc(C(=O)c2ccccc2)cc1)Nc1cccnc1 | 4% (active)
72 | COc1ccc(/C=C/C(=O)NC(=S)NNC(=O)c2cccs2)cc1 | -24%
73 | COc1ccc(C(=O)O)cc1S(=O)(=O)Nc1cccc(C(F)(F)F)c1 | -4%
74 | CCOc1ccc(NC(=O)CSc2nc3nc(C)cc(C)n3n2)cc1 | -8%
75 | CC(C)CN1C(=O)/C(=C/c2cccs2)NC1=S | 85% (active)
76 | COc1ccc(N(CC(=O)N2CCN(Cc3ccccc3)CC2)S(C)(=O)=O)cc1OC | -3%
77 | CCOc1ccc(S(=O)(=O)Nc2nc3ccccc3nc2-n2ccc(=NC(=O)c3cccs3)cc2)cc1 | -6%
78 | CCn1c(SC(C)C(=O)O)nc2sc3c(c2c1=O)CCC3 (stereo not drawn) | 7% (active)
79 | O=C(NCc1cccc(Cl)c1)c1ccncc1 | -10%
80 | CN(C)c1ccc(NC(=O)CCCc2ccccc2)cc1 | -19%
81 | O=c1c2cc(Br)ccc2nc(-c2ccccc2)n1O | 45% (active)
82 | Cc1ccc(-c2nc3ccc(Cl)cc3c(=O)n2O)cc1 | 78% (active)
83 | CC12CCC(C(=O)OC3CCCCC3)(OC1=O)C2(C)C (stereo not drawn) | -17%
84 | COc1ccc(CCNC(=O)CC(NS(=O)(=O)c2ccc(NC(C)=O)cc2)C(C)C)cc1OC (stereo not drawn) | -8%
85 | COc1ccc(NC(=O)c2ccc(COCC(F)(F)C(F)F)cc2)cc1 | -14%
86 | CSC(=S)N/N=C/c1ccccc1 | 34% (active)
87 | CCN1CCCC(CO)(Cc2ccccc2)C1 (stereo not drawn) | -8%
88 | Cc1ccc(-n2nc3ccc(N)cc3n2)c(C)c1 | -28%

Row | Structure (SMILES) | activity increase over dofetilide control, less the hit threshold
89 | Cc1sc2nc(CN3CCOCC3)[nH]c(=S)c2c1C | 92% (active)
90 | COCCNC(=O)C(=O)N/N=C/c1ccc(C(=O)OC)cc1 | -11%
91 | CC(=O)Nc1ccccc1C(=O)C(=O)Nc1ccccc1 | -23%
92 | CC(C)NC(=O)Nc1n[nH]c(Nc2ccc(Cl)cc2)n1 | -1%
93 | Oc1c(N=NC(=S)Nc2ccccc2F)c2ccccc2n1Cc1ccccc1 | 36% (active)
94 | COc1ccc(-c2nc(-c3ccccn3)ncc2S(C)(=O)=O)cc1 | -15%
95 | Oc1ccc(N=Nc2ccc3c(c2)OCCO3)c2ncccc12 | -4%
96 | Cc1occc1C(=O)NNC(=S)NC(=O)COc1ccc(Cl)cc1Cl | 100% (active)
97 | S=C(NCc1ccco1)N1CCN(c2nc(-c3ccccc3)cs2)CC1 | -13%
98 | COc1ccc(-c2csc(NC(=S)NC(=O)c3cccs3)n2)cc1OC | -1%
99 | C[n+]1ccccc1COc1ccc(C(C)(C)C)cc1 | -15%
100 | O=C(CCN1C(=O)/C(=C\C=C\c2ccccc2)SC1=S)Nc1ccc(C(=O)O)cc1 | 26% (active)
101 | COc1cc(OC)cc(C(=O)OCC(=O)N(C)c2ccccc2)c1 | -9%
102 | COc1ccc(S(=O)(=O)Nc2ccc(Cl)cn2)c(C)c1C | -9%
103 | CCN(c1ccccc1)S(=O)(=O)c1ccc(NC(=S)NC(=O)c2ccc(Br)o2)cc1 | 20% (active)
104 | Cc1ccccc1OCC(=O)NNC(=O)c1ccc2c(=O)n3c(nc2c1)CCC3 | -21%
105 | CC1CCN(S(=O)(=O)c2ccc3nc(N4CCN(c5ccccc5)CC4)ccc3c2)CC1 | -22%
106 | Cc1ccc(NC(=O)CN2C(=O)S/C(=C\c3cccn3-c3cccc(C(=O)O)c3)C2=O)c(C)c1 | -4%
107 | Cc1ccc(-n2ncc3c(SCC(=O)NNC(=O)c4ccco4)ncnc32)cc1 | -4%
108 | O=C(c1cccs1)N1CCN=C1SCc1ccccc1 | -20%
